About 8,800 targets were measured; listed, in parts, are those with a hit and a random draw of the rest. About 0.5% of all pairs of compound and target were hits. Unmarked numbers belong to inactive results.

Chain of UniProt O76075 (O76075 whole entry, looked up): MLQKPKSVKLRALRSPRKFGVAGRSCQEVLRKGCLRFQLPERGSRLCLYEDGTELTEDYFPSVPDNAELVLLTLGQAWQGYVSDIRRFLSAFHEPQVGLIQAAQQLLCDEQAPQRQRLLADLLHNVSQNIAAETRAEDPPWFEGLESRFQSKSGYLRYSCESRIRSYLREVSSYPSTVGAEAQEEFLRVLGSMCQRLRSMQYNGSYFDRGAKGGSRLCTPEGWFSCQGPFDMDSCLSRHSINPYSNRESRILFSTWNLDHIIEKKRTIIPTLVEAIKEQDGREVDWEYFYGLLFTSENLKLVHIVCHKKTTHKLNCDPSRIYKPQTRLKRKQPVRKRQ
Chain of UniProt Q9HCG8 (Q9HCG8 whole entry, looked up): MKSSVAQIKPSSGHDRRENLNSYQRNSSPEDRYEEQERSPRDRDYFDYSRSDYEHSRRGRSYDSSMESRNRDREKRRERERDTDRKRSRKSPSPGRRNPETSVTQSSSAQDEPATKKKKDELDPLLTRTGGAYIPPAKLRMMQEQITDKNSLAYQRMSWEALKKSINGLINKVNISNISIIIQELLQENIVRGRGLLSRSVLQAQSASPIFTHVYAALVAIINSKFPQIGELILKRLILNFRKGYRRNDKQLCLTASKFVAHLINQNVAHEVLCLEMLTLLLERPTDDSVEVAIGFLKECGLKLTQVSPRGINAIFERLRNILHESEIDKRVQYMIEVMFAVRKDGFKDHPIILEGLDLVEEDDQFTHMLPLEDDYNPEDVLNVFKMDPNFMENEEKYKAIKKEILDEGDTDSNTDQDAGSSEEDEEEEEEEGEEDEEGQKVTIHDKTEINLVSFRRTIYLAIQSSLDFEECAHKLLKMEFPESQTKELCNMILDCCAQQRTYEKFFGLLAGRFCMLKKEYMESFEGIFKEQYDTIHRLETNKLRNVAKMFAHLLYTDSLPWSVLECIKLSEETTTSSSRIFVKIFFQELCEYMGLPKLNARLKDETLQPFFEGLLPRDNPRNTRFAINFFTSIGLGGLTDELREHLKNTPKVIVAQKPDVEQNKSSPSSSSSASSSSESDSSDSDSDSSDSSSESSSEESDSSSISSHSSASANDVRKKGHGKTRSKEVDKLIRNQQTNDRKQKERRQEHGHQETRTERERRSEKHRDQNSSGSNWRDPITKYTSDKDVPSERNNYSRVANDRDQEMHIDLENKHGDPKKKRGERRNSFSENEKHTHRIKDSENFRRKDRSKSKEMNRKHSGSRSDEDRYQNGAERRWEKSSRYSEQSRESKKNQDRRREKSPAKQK
Chain of UniProt Q5EBM0 (Q5EBM0 whole entry, looked up): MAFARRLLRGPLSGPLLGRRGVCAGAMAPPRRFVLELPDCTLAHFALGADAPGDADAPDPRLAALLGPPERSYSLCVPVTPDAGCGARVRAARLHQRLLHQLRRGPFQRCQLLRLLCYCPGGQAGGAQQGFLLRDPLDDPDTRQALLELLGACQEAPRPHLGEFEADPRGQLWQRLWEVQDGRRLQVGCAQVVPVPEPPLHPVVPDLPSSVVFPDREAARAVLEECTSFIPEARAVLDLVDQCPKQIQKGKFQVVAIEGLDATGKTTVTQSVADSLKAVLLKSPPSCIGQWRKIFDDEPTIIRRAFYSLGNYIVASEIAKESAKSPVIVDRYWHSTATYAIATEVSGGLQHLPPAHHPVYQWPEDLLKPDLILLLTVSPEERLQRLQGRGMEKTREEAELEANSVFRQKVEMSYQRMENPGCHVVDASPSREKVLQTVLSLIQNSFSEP
Chain of UniProt P67870 (P67870 whole entry, looked up): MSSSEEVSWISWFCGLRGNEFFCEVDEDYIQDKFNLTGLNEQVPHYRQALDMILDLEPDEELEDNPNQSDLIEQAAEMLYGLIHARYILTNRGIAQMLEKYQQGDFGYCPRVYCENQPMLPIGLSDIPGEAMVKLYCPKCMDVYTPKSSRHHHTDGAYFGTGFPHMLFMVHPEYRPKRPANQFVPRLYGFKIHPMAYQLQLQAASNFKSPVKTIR
Chain of UniProt P00374 (P00374 whole entry, looked up): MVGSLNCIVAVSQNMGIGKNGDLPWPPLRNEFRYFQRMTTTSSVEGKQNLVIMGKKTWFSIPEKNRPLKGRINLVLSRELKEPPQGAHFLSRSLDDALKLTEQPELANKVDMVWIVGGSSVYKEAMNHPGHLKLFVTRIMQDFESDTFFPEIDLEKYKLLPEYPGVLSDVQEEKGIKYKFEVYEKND
Chain of UniProt Q9P003 (Q9P003 whole entry, looked up): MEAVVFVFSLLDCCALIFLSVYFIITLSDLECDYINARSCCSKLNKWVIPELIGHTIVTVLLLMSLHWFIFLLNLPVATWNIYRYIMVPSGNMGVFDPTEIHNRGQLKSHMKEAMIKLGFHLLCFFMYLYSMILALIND
Chain of UniProt P50570 (P50570 whole entry, looked up): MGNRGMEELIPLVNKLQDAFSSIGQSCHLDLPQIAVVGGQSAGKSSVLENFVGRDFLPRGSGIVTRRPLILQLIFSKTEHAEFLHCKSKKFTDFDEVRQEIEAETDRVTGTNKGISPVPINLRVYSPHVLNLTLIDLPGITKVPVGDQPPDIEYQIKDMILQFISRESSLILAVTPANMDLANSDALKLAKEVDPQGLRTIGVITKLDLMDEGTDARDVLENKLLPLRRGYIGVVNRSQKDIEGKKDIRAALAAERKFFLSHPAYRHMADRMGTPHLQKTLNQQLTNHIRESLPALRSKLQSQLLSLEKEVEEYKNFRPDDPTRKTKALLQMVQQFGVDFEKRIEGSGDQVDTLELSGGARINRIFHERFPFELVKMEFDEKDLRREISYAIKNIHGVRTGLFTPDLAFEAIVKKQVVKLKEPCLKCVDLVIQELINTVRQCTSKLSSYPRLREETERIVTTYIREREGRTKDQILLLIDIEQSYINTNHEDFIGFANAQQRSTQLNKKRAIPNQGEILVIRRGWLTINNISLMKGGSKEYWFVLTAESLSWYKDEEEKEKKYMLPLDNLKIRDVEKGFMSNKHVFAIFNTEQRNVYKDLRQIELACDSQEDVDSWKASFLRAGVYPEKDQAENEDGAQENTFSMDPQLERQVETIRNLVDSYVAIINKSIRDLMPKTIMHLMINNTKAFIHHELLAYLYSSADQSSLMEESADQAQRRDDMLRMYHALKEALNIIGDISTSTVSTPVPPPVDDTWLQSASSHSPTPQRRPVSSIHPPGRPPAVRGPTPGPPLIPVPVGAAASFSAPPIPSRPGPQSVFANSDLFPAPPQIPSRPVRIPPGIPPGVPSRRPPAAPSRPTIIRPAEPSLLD
Chain of UniProt Q9NSV4 (Q9NSV4 whole entry, looked up): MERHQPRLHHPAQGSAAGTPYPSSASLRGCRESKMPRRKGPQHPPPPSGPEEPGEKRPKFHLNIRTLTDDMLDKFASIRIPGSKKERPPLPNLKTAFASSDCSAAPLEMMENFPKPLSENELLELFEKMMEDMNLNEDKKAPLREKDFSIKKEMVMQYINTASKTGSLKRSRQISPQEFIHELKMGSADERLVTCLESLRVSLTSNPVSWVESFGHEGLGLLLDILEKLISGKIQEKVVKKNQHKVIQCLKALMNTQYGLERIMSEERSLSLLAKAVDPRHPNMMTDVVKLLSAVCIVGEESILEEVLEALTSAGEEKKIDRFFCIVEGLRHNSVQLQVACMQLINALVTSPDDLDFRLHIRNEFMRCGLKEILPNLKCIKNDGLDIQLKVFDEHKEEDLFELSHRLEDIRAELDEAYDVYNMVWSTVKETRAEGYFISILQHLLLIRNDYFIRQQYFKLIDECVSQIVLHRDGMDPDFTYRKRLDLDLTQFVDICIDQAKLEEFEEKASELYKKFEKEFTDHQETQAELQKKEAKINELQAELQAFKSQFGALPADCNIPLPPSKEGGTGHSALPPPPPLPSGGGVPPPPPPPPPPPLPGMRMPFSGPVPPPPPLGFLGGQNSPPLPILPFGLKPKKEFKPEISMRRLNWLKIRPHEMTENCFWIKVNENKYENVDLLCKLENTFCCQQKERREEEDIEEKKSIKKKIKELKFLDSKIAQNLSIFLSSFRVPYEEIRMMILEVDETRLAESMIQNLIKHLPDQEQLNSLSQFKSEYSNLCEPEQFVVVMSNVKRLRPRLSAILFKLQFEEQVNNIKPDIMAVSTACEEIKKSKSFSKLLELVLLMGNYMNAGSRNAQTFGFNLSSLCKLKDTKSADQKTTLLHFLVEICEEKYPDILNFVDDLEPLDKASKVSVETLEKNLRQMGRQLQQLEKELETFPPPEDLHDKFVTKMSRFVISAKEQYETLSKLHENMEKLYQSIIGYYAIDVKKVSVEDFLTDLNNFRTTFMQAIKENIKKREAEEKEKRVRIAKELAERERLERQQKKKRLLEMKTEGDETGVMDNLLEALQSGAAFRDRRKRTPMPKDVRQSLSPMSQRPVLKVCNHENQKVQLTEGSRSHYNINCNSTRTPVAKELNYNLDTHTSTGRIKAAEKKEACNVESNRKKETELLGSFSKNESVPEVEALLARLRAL
Chain of UniProt Q9H5X1 (Q9H5X1 whole entry, looked up): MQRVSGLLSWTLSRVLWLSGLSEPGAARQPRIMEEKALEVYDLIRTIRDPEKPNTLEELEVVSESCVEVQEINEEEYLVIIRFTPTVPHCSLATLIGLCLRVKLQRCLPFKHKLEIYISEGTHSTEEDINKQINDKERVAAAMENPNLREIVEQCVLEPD
Chain of UniProt Q07973 (Q07973 whole entry, looked up): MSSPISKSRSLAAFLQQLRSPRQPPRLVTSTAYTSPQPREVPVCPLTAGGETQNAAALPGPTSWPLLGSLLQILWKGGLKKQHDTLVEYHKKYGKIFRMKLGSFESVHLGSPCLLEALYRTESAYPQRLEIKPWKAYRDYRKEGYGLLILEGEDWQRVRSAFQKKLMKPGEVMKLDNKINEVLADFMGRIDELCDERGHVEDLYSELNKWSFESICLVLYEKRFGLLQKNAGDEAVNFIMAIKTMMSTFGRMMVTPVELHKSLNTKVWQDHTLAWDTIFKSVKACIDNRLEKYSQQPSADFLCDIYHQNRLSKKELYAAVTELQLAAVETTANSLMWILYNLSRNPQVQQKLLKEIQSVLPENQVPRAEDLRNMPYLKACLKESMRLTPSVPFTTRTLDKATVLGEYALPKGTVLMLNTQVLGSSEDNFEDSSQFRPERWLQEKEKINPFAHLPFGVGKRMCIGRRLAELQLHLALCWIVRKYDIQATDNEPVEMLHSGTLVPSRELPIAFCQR

Compound in one assay: CC(C)C1=C2N=C(C=C(N2N=C1)NCC3=CC=CC=C3)NCCCCCCN
Nature of the assay: log2 fold change, soluble protein after heating vs DMSO (PISA); higher = thermal stabilisation; K562 lysate, 10 uM; active = over 0.2 and 3.5 SD of the protein, either way, in both replicates (recomputed). The procedure, abridged:
(§1)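 Quantification was by TMTpro 16plex LC-MS/MS with equalised channel sums, applied to the supernatant after 21,000xg for 90 min. Samples were crude K562 extract at 1 mg/mL protein in PBS pH 7.4 with 1 mM MgCl2, treated with 10 μM compound for 30 min, heated for 3 min across 48°C-58°C, pooled and brought to 0.5% NP-40 at 4°C. Values are log-two fold changes in thermal stability relative to solvent controls, from duplicates.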
With DLGAP5 (UniProt Q15398), the log2 fold change is -0.036.

As for DCTN1 (UniProt Q14203), the log2 fold change is -0.006.

Take DOCK10 (UniProt Q96BY6): the log2 fold change was -0.084.

As for DFFB (UniProt O76075), the log2 fold change is -0.027.

Regarding CWC22 (UniProt Q9HCG8), the log2 fold change is -0.005.

On to CHMP4A isoform 2 (UniProt Q9BY43), for which the log2 fold change was 0.036.

In the case of DDX54 isoform 2 (UniProt Q8TDD1), the log2 fold change was -0.001.

With DLG3 isoform 2 (UniProt Q92796), the log2 fold change is -0.005.

On to COG3 (UniProt Q96JB2), for which the log2 fold change was -0.04.

On to CMPK2 (UniProt Q5EBM0), for which the log2 fold change is 0.026.

Consider CNOT6L (UniProt Q96LI5), for which the log2 fold change was -0.05.

CSK (UniProt P41240): the log2 fold change was 0.

As to CYP24A1 (UniProt Q07973), the log2 fold change is 0.019.

On to DAZAP1 (UniProt Q96EP5), for which the log2 fold change is -0.023.

As for CNIH4 (UniProt Q9P003), the log2 fold change is 0.278.

As to DNM2 (UniProt P50570), the log2 fold change was 0.018.

On to CMIP (UniProt Q8IY22), for which the log2 fold change was -0.011.

Take COQ9 (UniProt O75208): the log2 fold change is -0.036.

Take CNOT2 (UniProt Q9NZN8): the log2 fold change was -0.001.

Turning to DOCK8 (UniProt Q8NF50), the log2 fold change was 0.003.

As for CSNK2B (UniProt P67870), the log2 fold change was 0.

Turning to CPT1A (UniProt P50416), the log2 fold change is -0.026.

For the target DNAH10 (UniProt Q8IVF4), the log2 fold change is -0.015.

Turning to CKAP2 (UniProt Q8WWK9), the log2 fold change is -0.053.

On to CIC (UniProt I3L2J0), for which the log2 fold change is 0.013.

With COTL1 (UniProt Q14019), the log2 fold change was -0.007.

For CHORDC1 (UniProt Q9UHD1), the log2 fold change is -0.032.

For CXorf38 (UniProt Q8TB03), the log2 fold change was 0.062.

Consider DHFR (UniProt P00374), for which the log2 fold change is 0.024.

On to CORO1A (UniProt P31146), for which the log2 fold change was 0.055.

For CHUK (UniProt O15111), the log2 fold change was 0.014.

DIAPH3 (UniProt Q9NSV4): the log2 fold change was -0.066.

Take CIP2A (UniProt Q8TCG1): the log2 fold change is -0.03.

With CIAO2A (UniProt Q9H5X1), the log2 fold change was 0.056.

Compound in another assay: CC1=C(C(CC(=O)N1)C2=CC=C(C=C2)C(F)(F)F)C(=O)NC3=C(C=C4C(=C3)C=NN4)F
Described as above. The procedure, abridged: as §1
DLGAP5 (UniProt Q15398): the log2 fold change is -0.009.

For the target DCTN1 (UniProt Q14203), the log2 fold change is 0.001.

With DOCK10 (UniProt Q96BY6), the log2 fold change was -0.161.

DFFB (UniProt O76075): the log2 fold change is 0.044.

Take CWC22 (UniProt Q9HCG8): the log2 fold change is 0.06.

In the case of CHMP4A isoform 2 (UniProt Q9BY43), the log2 fold change is 0.011.

On to DDX54 isoform 2 (UniProt Q8TDD1), for which the log2 fold change is 0.02.

Take DLG3 isoform 2 (UniProt Q92796): the log2 fold change was 0.055.

For COG3 (UniProt Q96JB2), the log2 fold change was 0.006.

With CMPK2 (UniProt Q5EBM0), the log2 fold change was 0.014.

Take CNOT6L (UniProt Q96LI5): the log2 fold change is 0.064.

As for CSK (UniProt P41240), the log2 fold change was -0.086.

With CYP24A1 (UniProt Q07973), the log2 fold change was -0.05.

Regarding DAZAP1 (UniProt Q96EP5), the log2 fold change was -0.062.

As for CNIH4 (UniProt Q9P003), the log2 fold change is 0.066.

Regarding DNM2 (UniProt P50570), the log2 fold change was 0.011.

Take CMIP (UniProt Q8IY22): the log2 fold change was 0.001.

With COQ9 (UniProt O75208), the log2 fold change was 0.017.

As to CNOT2 (UniProt Q9NZN8), the log2 fold change was -0.01.

DOCK8 (UniProt Q8NF50): the log2 fold change is -0.005.

On to CSNK2B (UniProt P67870), for which the log2 fold change was -0.054.

Take CPT1A (UniProt P50416): the log2 fold change was -0.009.

As to DNAH10 (UniProt Q8IVF4), the log2 fold change is -0.04.

With CKAP2 (UniProt Q8WWK9), the log2 fold change is -0.012.

On to CIC (UniProt I3L2J0), for which the log2 fold change is 0.054.

In the case of COTL1 (UniProt Q14019), the log2 fold change was -0.055.

In the case of CHORDC1 (UniProt Q9UHD1), the log2 fold change was -0.009.

Take CXorf38 (UniProt Q8TB03): the log2 fold change was -0.095.

Take DHFR (UniProt P00374): the log2 fold change was -0.018.

For the target CORO1A (UniProt P31146), the log2 fold change was 0.018.

For CHUK (UniProt O15111), the log2 fold change was -0.047.

In the case of DIAPH3 (UniProt Q9NSV4), the log2 fold change is 0.043.

With CIP2A (UniProt Q8TCG1), the log2 fold change was 0.009.

In the case of CIAO2A (UniProt Q9H5X1), the log2 fold change is 0.032.

Compound in the next assay: CC1=C(C2=C(C=C1)C(=O)C3=CC=CC=C3N2CCCN)C
The description is as above. The procedure, abridged:
as §1
Turning to DLGAP5 (UniProt Q15398), the log2 fold change is -0.007.

For DCTN1 (UniProt Q14203), the log2 fold change is 0.011.

Turning to DOCK10 (UniProt Q96BY6), the log2 fold change was 0.008.

Regarding DFFB (UniProt O76075), the log2 fold change is 0.08.

CWC22 (UniProt Q9HCG8): the log2 fold change was 0.

CHMP4A isoform 2 (UniProt Q9BY43): the log2 fold change is -0.02.

DDX54 isoform 2 (UniProt Q8TDD1): the log2 fold change is -0.054.

Consider DLG3 isoform 2 (UniProt Q92796), for which the log2 fold change was -0.009.

For COG3 (UniProt Q96JB2), the log2 fold change was -0.019.

Turning to CMPK2 (UniProt Q5EBM0), the log2 fold change was 0.027.

Consider CNOT6L (UniProt Q96LI5), for which the log2 fold change is -0.07.

As for CSK (UniProt P41240), the log2 fold change was -0.04.

As to CYP24A1 (UniProt Q07973), the log2 fold change is -0.051.

As for DAZAP1 (UniProt Q96EP5), the log2 fold change was -0.015.

Turning to CNIH4 (UniProt Q9P003), the log2 fold change is -0.115.

In the case of DNM2 (UniProt P50570), the log2 fold change is 0.024.

As for CMIP (UniProt Q8IY22), the log2 fold change is -0.021.

Consider COQ9 (UniProt O75208), for which the log2 fold change was 0.007.

With CNOT2 (UniProt Q9NZN8), the log2 fold change is 0.03.

With DOCK8 (UniProt Q8NF50), the log2 fold change was 0.022.

With CSNK2B (UniProt P67870), the log2 fold change was 0.114.

Consider CPT1A (UniProt P50416), for which the log2 fold change was -0.041.

In the case of DNAH10 (UniProt Q8IVF4), the log2 fold change is -0.069.

On to CKAP2 (UniProt Q8WWK9), for which the log2 fold change is -0.004.

CIC (UniProt I3L2J0): the log2 fold change was -0.044.

For COTL1 (UniProt Q14019), the log2 fold change is 0.02.

For the target CHORDC1 (UniProt Q9UHD1), the log2 fold change is 0.001.

For CXorf38 (UniProt Q8TB03), the log2 fold change is 0.016.

Regarding DHFR (UniProt P00374), the log2 fold change is -0.013.

Turning to CORO1A (UniProt P31146), the log2 fold change was -0.107.

For CHUK (UniProt O15111), the log2 fold change is -0.014.

As to DIAPH3 (UniProt Q9NSV4), the log2 fold change was 0.005.

Take CIP2A (UniProt Q8TCG1): the log2 fold change is 0.003.

With CIAO2A (UniProt Q9H5X1), the log2 fold change was -0.06.

These data come from the supplement of paper PMC10849652.
